Screen size: about 5,500 compounds; about 2,000 (36%) were called active. Roughly 18% stayed inconclusive and do not appear here. Cut-off read from the data, not from the text of the source: active = normalized growth mostly below about 0.91 (no sharp cut-off); inconclusive = no clear call, values can overlap the other calls; inactive = mostly above about 0.92. The list shows a part of the results.
Test: chemical genetic growth profiling, strain panel (AID 1159580);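 note: tested at 20 µM; growth read once vehicle control cultures reached saturation at 30 °C; 1 = growth at the plate median or of vehicle wells; lower values mean less growth of the strain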
Conditions: growth OD

Measured: normalized growth

CC(=O)O[C@H]1CC[C@@]2(C)C(=CCC3C2CC[C@@]2(C)C3CC[C@@H]2C(C)CCCC(C)C)C1 (stereo partly drawn)
inactive: S. cerevisiae deletion strains, locus YJR066W, strain TOR1, hits give low values 0.96 | S. cerevisiae deletion strains, locus YKL009W, strain mrt4, hits give low values 1.05 | S. cerevisiae deletion strains, locus YKL068W, hits give low values 1 | S. cerevisiae deletion strains, locus YKL085W, strain MDH1 (second series), hits give low values 1.01 | S. cerevisiae deletion strains, locus YKL085W, strain MDH1, hits give low values 1.01 | S. cerevisiae deletion strains, locus YKL160W, strain elf1, hits give low values 0.997 | S. cerevisiae deletion strains, locus YKL190W, strain CNB1, hits give low values 1.01 | S. cerevisiae deletion strains, locus YKR001C, strain vps1, hits give low values 1.06 | S. cerevisiae deletion strains, locus YKR026C, strain gcn3, hits give low values 0.991 | S. cerevisiae deletion strains, locus YKR091W, strain srl3, hits give low values 0.998 | S. cerevisiae deletion strains, locus YLL001W, strain dnm1, hits give low values 0.997 | S. cerevisiae deletion strains, locus YLL026W, hits give low values 0.995 | S. cerevisiae deletion strains, locus YLL041C, strain sdh2, hits give low values 0.995 | S. cerevisiae deletion strains, locus YLR027C, strain aat2, hits give low values 0.979 | S. cerevisiae deletion strains, locus YLR039C, strain RIC1, hits give low values 1.08 | S. cerevisiae deletion strains, locus YLR058C, strain SHM2, hits give low values 1.01 | S. cerevisiae deletion strains, locus YLR102C, strain apc9, hits give low values 1.01 | S. cerevisiae deletion strains, locus YLR113W, strain HOG1, hits give low values 0.95 | S. cerevisiae deletion strains, locus YLR221C, strain rsa3, hits give low values 0.979 | S. cerevisiae deletion strains, locus YLR258W, strain gsy2, hits give low values 1.01 | S. cerevisiae deletion strains, locus YLR262C, strain YPT6 (second series), hits give low values 1.01 | S. cerevisiae deletion strains, locus YLR262C, strain YPT6, hits give low values 1.14 | S. cerevisiae deletion strains, locus YLR268W, strain sec22, hits give low values 1.03 | S. cerevisiae deletion strains, locus YLR320W, strain mms22, hits give low values 0.98 | S. cerevisiae deletion strains, locus YLR330W, strain CHS5, hits give low values 1.02 | S. cerevisiae deletion strains, locus YLR342W, strain FKS1 (second series), hits give low values 1.07 | S. cerevisiae deletion strains, locus YLR342W, strain FKS1, hits give low values 0.994 | S. cerevisiae deletion strains, locus YLR357W, strain rsc2, hits give low values 0.985 | S. cerevisiae deletion strains, locus YLR370C, strain arc18, hits give low values 0.991 | S. cerevisiae deletion strains, locus YLR371W, strain rom2, hits give low values 1.02 | S. cerevisiae deletion strains, locus YLR384C, strain iki3, hits give low values 1.01 | S. cerevisiae deletion strains, locus YLR418C, strain cdc73, hits give low values 1.04 | S. cerevisiae deletion strains, locus YML016C, strain PPZ1, hits give low values 1.01 | S. cerevisiae deletion strains, locus YML032C, strain rad52, hits give low values 1.02 | S. cerevisiae deletion strains, locus YML120C, strain ndi1, hits give low values 1 | S. cerevisiae deletion strains, locus YML124C, strain tub3, hits give low values 1.02 | S. cerevisiae deletion strains, locus YMR058W, strain fet3, hits give low values 0.913 | S. cerevisiae deletion strains, locus YMR078C, strain ctf18, hits give low values 1.02 | S. cerevisiae deletion strains, locus YMR125W, strain sto1, hits give low values 0.995 | S. cerevisiae deletion strains, locus YMR129W, hits give low values 0.997 | S. cerevisiae deletion strains, locus YMR205C, strain PFK2, hits give low values 1 | S. cerevisiae deletion strains, locus YMR223W, strain ubp8, hits give low values 1.03 | S. cerevisiae deletion strains, locus YMR231W, strain pep5, hits give low values 0.965 | S. cerevisiae deletion strains, locus YMR307W, strain GAS1, hits give low values 1.03 | S. cerevisiae deletion strains, locus YNL067W, strain RPL9B, hits give low values 1.02 | S. cerevisiae deletion strains, locus YNL071W, strain lat1, hits give low values 0.999 | S. cerevisiae deletion strains, locus YNL128W, strain TEP1, hits give low values 1.02 | S. cerevisiae deletion strains, locus YNL153C, strain GIM3, hits give low values 1.02 | S. cerevisiae deletion strains, locus YNL183C, strain NPR1, hits give low values 0.906 | S. cerevisiae deletion strains, locus YNL209W, strain ssb2, hits give low values 0.999 | S. cerevisiae deletion strains, locus YNL233W, strain BNI4, hits give low values 1 | S. cerevisiae deletion strains, locus YNL248C, strain rpa49, hits give low values 1 | S. cerevisiae deletion strains, locus YNL250W, strain rad50, hits give low values 1.02 | S. cerevisiae deletion strains, locus YNL271C, strain bni1, hits give low values 1.04 | S. cerevisiae deletion strains, locus YNL298W, strain CLA4, hits give low values 1.02 | S. cerevisiae deletion strains, locus YNL307C, strain MCK1, hits give low values 1.03 | S. cerevisiae deletion strains, locus YNL322C, strain KRE1 (second series), hits give low values 0.989 | S. cerevisiae deletion strains, locus YNR049C, strain mso1, hits give low values 0.988 | S. cerevisiae deletion strains, locus YNR052C, strain pop2, hits give low values 1.02 | S. cerevisiae deletion strains, locus YOL012C, strain htz1 0.984 | S. cerevisiae deletion strains, locus YOL147C, strain pex11, hits give low values 1.02 | S. cerevisiae deletion strains, locus YOR001W, strain rrp6, hits give low values 0.974 | S. cerevisiae deletion strains, locus YOR061W, strain CKA2, hits give low values 1.01 | S. cerevisiae deletion strains, locus YOR069W, strain VPS5, hits give low values 1.01 | S. cerevisiae deletion strains, locus YOR070C, strain gyp1, hits give low values 0.989 | S. cerevisiae deletion strains, locus YOR080W, strain dia2, hits give low values 0.983 | S. cerevisiae deletion strains, locus YOR083W, strain WHI5, hits give low values 1.01 | S. cerevisiae deletion strains, locus YOR106W, strain vam3, hits give low values 1.04 | S. cerevisiae deletion strains, locus YOR136W, strain idh2, hits give low values 1.03 | S. cerevisiae deletion strains, locus YOR144C, strain elg1, hits give low values 1.02 | S. cerevisiae deletion strains, locus YOR184W, strain ser1, hits give low values 1.02 | S. cerevisiae deletion strains, locus YOR231W, strain MKK1, hits give low values 0.972 | S. cerevisiae deletion strains, locus YOR265W, strain rbl2, hits give low values 0.995 | S. cerevisiae deletion strains, locus YOR270C, strain vph1, hits give low values 1.04 | S. cerevisiae deletion strains, locus YOR290C, strain snf2, hits give low values 1 | S. cerevisiae deletion strains, locus YOR316C, strain cot1, hits give low values 1.02 | S. cerevisiae deletion strains, locus YPL051W, strain arl3, hits give low values 0.982 | S. cerevisiae deletion strains, locus YPL078C, strain atp4, hits give low values 1.01 | S. cerevisiae deletion strains, locus YPL106C, strain sse1, hits give low values 0.975 | S. cerevisiae deletion strains, locus YPL240C, strain hsp82, hits give low values 1 | S. cerevisiae deletion strains, locus YPL241C, strain CIN2, hits give low values 1.01 | S. cerevisiae deletion strains, locus YPL256C, strain CLN2, hits give low values 0.964 | S. cerevisiae deletion strains, locus YPR119W, strain clb2, hits give low values 1.01 | S. cerevisiae deletion strains, locus YPR141C, strain kar3, hits give low values 1.02 | S. cerevisiae deletion strains, locus YPR163C, strain tif3, hits give low values 1.04 | S. cerevisiae deletion strains, locus YPR167C, strain met16, hits give low values 1.03 | S. cerevisiae deletion strains, strain wtn01, hits give low values 1.04 | S. cerevisiae strains, strain wild type, hits give low values 1.01
